# Screens as filed in PubChem BioAssay.
# In the library only some 6.5% were active in any assay of this set; here they are far more common.
# HT1080NT lethal – kills 2HG-producing HT-1080-NT fibrosarcoma cells. hit rate 1.6% among 360,000. HT-1080-NT fibrosarcoma viability, CellTiter-Glo ATP luminescence, 48 h. AID 686970. Potency, µM (doses to about 46.1 µM), without a hit: at the highest dose activity, negative = less viability, actives largely listed as cytotoxic;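 also: NT is the 2HG producing partner of a matched IDH1 knockdown line; potency is read from the fitted curve at half-maximal effect; 0% = DMSO-treated cells and -100% = media-only wells without cells; nearly all actives have a fitted effect of over 55% in size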
#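 Read-out is CellTiter-Glo luminescence after 10 minutes at room temperature, following 48 hours' compound treatment of HT-1080-NT cells (750 cells/well, RPMI, 5% FBS, 37 degrees C).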
# HT1080 IDH1KD tx – kills HT-1080 cells with IDH1 knockdown; HT-1080 IDH1 knockdown viability, ATP luminescence, 48 h; Potency, µM (series often up to 46.1 µM), for the others: at the top dose activity, negative = toxicity, actives largely listed as cytotoxic; hit rate 2% among 360,000;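 also: potency is read from the fitted curve at half-maximal effect; 0% = DMSO wells and -100% = cell-free medium wells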
#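 Assay cells: HT-1080 with IDH1 knockdown, 750 per well, RPMI/5% FBS. Exposure: 48 h at 37 °C following 2 h pre-incubation. Read: CellTiter-Glo luminescence; fitted concentration-response, curve class assigned.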
# Giardia kill – Giardia lamblia killing. AID 540267. activity change, % at 7.66 µM, hits read low. Giardia lamblia trophozoite viability. hit rate 0.15% among 340,000; in the data active = activity change below about -80%; inconclusive = between about -30% and that limit;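 also: parasites exposed to compound for two days anaerobically before the ATP read; % is scaled to controls: 0 for no effect and ±100 for the full control effect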
#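 Viability, read as ATP luminescence: trophozoites at 100 cells/well, compound added, 48 hrs anaerobic at 37 deg C, then 15-30 min room-temperature development before reading.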
# IL-1B inflam inh – blocks inflammasome-driven IL-1 beta release; hit rate 4.7% among 360,000; THP-1 LPS/ATP IL-1B secretion, AlphaLISA, 16 h; stronger effect = lower value; AID 743279; activity change, % at 57.5 µM; in the data active = activity change below about -50%; inconclusive = mostly about -30% to -49%; also: % is scaled to controls: 0 for no effect and ±100 for the full control effect
#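 THP-1 cells pretreated 1 hr with compounds (up to 57.5 uM final), then stimulated with LPS (250 ng/mL final) plus ATP (1.25 mM final); secreted IL-1B measured by AlphaLISA after 16 hr, decreased signal indicating inhibition.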
# TGFb inhibitor – TGF-b pathway inhibition. hit rate 1.2% among 410,000. HepG2 CAGA-GFP TGF-b/SMAD3 reporter, GFP fluorescence, 18 h; TGF-beta stimulated, 500 pg/mL final. Potency, µM (highest dose often 46.1 µM), without a hit: at the top dose activity, negative = inhibition, hits mostly inhibitors; also: potency is read from the fitted curve at half-maximal effect; % is scaled to controls: 0 for no effect and ±100 for the full control effect; nearly all actives have a fitted effect of over 65% in size
#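 TGF-beta reporter screen: HEPG2 CAGA-GFP, 1% FBS, 500 pg/mL TGF-beta final, 18 h; per-cell GFP summed per well; curves fitted and categorized by class.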
# HepG2 tox-1 – counter-screen for TGF-b inhibitors: cytotoxicity in HepG2 cells; AID 588856; hit rate 0.76% among 410,000; Potency, µM (top dose mostly 46.1 µM), inactives show at the highest dose activity change, negative = cytotoxicity, usual class: cytotoxic; HepG2 CAGA-GFP viability, ATP luminescence, 18 h; also: potency is read from the fitted curve at half-maximal effect
#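 CellTiter-Glo luminescence gave cytotoxicity after 18 hours at 37 degrees C. The cells were HepG2 CAGA-GFP in 1% FBS DMEM, stimulated with 500 pg/mL TGF-beta after compound addition. %Activity was normalised to no-cell wells (complete cell-killing) and DMSO (no toxicity), and curves were fitted and classified.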
# TGFb CAGA inh – TGF-b pathway inhibition, cherry-pick retest; HepG2 CAGA-GFP TGF-b reporter, GFP fluorescence, 18 h; cells stimulated with TGF-beta, 500 pg/mL; shares compounds with TGFb inhibitor; Potency, µM (top dose mostly 46.1 µM), without a hit: at the top dose activity, negative = inhibition, hits mostly inhibitors; hit rate 63% among 1,600; also: potency is read from the fitted curve at half-maximal effect; % is scaled to controls: 0 for no effect and ±100 for the full control effect; nearly all actives have a fitted effect of over 65% in size
# HepG2 tox-2 – HepG2 cytotoxicity, TGF-b inhibitor counterscreen. hit rate 27% among 1,600. Potency, µM (highest dose often 46.1 µM), for inactives: at the highest dose activity, negative = cytotoxicity, most hits filed as inhibitors. HepG2 CAGA-GFP viability, ATP luminescence, 18 h; cells stimulated with TGF-beta, 500 pg/mL. shares compounds with TGFb inhibitor; also: potency is read from the fitted curve at half-maximal effect; % is scaled to controls: 0 for no effect and ±100 for the full control effect; nearly all actives have a fitted effect of over 70% in size
# TGFb CCL64 inh – TGF-b inhibition, CCL64 orthogonal assay. shares compounds with TGFb inhibitor. CCL64 CAGA-GFP reporter, TGF-b stimulated, GFP fluorescence, 18 h. Potency, µM (series often up to 46.1 µM), inactives show at the top dose activity, negative = inhibition, most hits filed as inhibitors. hit rate 41% among 1,600; also: potency is read from the fitted curve at half-maximal effect; nearly all actives have a fitted effect of over 65% in size
# TGFb COP inh – TGF-b inhibition validated with COP promoter; shares compounds with TGFb inhibitor; HepG2 COP-GFP TGF-b reporter, GFP fluorescence, 18 h; cells stimulated by added recombinant TGF-beta; Potency, µM (titrated, usually from 46.1 µM), without a hit: at the top dose activity, negative = inhibition, most hits filed as inhibitors; hit rate 3% among 1,600; AID 720537; also: potency is read from the fitted curve at half-maximal effect; nearly all actives have a fitted effect of over 70% in size
# Starred values were filed as active, the others as inactive; i = inactive; ? = inconclusive; nt = no result given; [ ] = remark or other dose. Unless noted, calls follow the shape of the dose curve; as a rule, active = well fitted curve in the direction sought with a large enough effect; inconclusive = small, poorly fitted or top-dose-only effect, or another doubt; inactive = no such curve, though single readings can be large; an effect the other way counts as inactive or inconclusive.
SMILES,HT1080NT lethal,HT1080 IDH1KD tx,Giardia kill,IL-1B inflam inh,TGFb inhibitor,HepG2 tox-1,TGFb CAGA inh,HepG2 tox-2,TGFb CCL64 inh,TGFb COP inh
Cc1cccc(OCc2nnc(SCC(=O)N3CCc4ccccc43)n2C)c1,-2%[9.24 µM],-26%,-7,-2,4%,-12%,nt,nt,nt,nt
Cc1ccc(NC(=O)CSc2nn(-c3ccc(Cl)cc3)c(=S)s2)cc1S(=O)(=O)N(C)C,-5%,?,-5,15,?,-16%,?,?,3%,12%
COc1ccc(/C(=N/O)C(C)(C)NO)cc1,-2%,7%,-11,0,7%,-2%,nt,nt,nt,nt
CC(O)CN1CC(O)=C(c2nc3ccccc3s2)C1=N (stereo unspecified),22%,29%,4,6,-16%,-26%,nt,nt,nt,nt
CNc1nc(NCc2ccccc2)c2sccc2n1,?,?,nt,-18,?,-26%,nt,nt,nt,nt
CCN(C(=O)c1cc2c(C)nc3ccccc3c2o1)c1cc(Cl)ccc1OC,?,?,-14,-7,10µM*,8%,?,-18%,?,-3%
C[C@H](CO)N1C[C@H](C)[C@@H](CN(C)Cc2ccc(Oc3ccccc3)cc2)Oc2c(NC(=O)c3ccncc3)cccc2C1=O,-23%,-21%,1,4,14µM*,0%,23µM*,?,?,37%
O=C1Nc2ccccc2N=C(c2ccc3c(c2)OCO3)C1N(C(=O)c1ccc2ccccc2c1)C1CC1 (stereo unspecified),?,?,nt,?,13µM*,0%,23µM*,?,16µM*,51%
O=C(COc1ccc(-c2nnc(N3CCCCC3)c3ccccc23)cc1)N1CCCCC1,-23%,?,46,-17,18µM*,-32%,23µM*,-20%,-35%,2%
Clc1ccc(-n2nnnc2Sc2ncnc3sccc23)cc1,21µM*,?,-7,-120*,10µM*,-105%,4.6µM*,16µM*,2.9µM*,?
CCOc1ccccc1C(=O)Nc1cc2c(cc1N1CCCC1)n(CC)c(=O)n2CC,-3%,-25%,7,-10,?,-58%,nt,nt,nt,nt
Oc1ccc(CN2CCC(Cc3ccccc3)CC2)c2cccnc12,?,5.8µM*,20,-53*,7.1µM*,-38%,?,?,2.6µM*,19%
CCN1CCN(S(=O)(=O)c2ccc(Cl)c(C(=O)N(C)CCOc3ccc(Cl)cc3)c2)CC1,?,?,9,-29,14µM*,-9%,13µM*,?,?,12%
CCNCc1cc(Br)c(OCC(=O)Nc2ccccc2)c(OC)c1,-14%,-23%,-6,?,0%,-36%,nt,nt,nt,nt
OCc1ccc(O)c2ncccc12,?,?,8,80,13µM*,-18%,6.5µM*,?,?,15%
Oc1ccc(C[C@H]2CNC(=S)N2CC2CCCN2C[C@H](Cc2ccccc2)N2C[C@H](Cc3ccc(O)cc3)N(CC3CCCCC3)C2=S)cc1 (stereo partly specified),?,26µM*,nt,?,5.6µM*,-52%,15µM*,?,4.1µM*,30%
CCOC(=O)C1(Cc2ccccc2C(F)(F)F)CCN(C(C)CSC)CC1 (stereo unspecified),8%,1%,0,22,-1%,2%,nt,nt,nt,nt
CCN(CC)S(=O)(=O)c1cccc(C(=O)N[C@H](C(=O)Nc2nc3ccc(F)cc3s2)C(C)C)c1,-8%,?,?,-23,7.9µM*,-18%,4.1µM*,?,?,9%
Fc1ccc(-c2csc3ncnc(Cl)c23)cc1,6%,3%,6,-7,-14%,-8%,nt,nt,nt,nt
Cc1ccc(NC(=O)Cc2cc(C(=O)O)c3ccccc3n2)c(C)c1,-23%,?,-10,-6,8.9µM*,-53%,?,?,7.3µM*,44%
O=C(Oc1ccc(Cl)c2cccnc12)c1cccnc1,?,?,-10,?,10µM*,-63%,-13%,0%,?,2%
CCSc1nc(=O)c2c(n1C)NC(=O)CC2c1ccc(O)cc1OC (stereo unspecified),nt,nt,nt,nt,-7%,-4%,nt,nt,nt,nt
O=S(=O)(c1ccc(F)cc1)c1nc(-c2ccccc2)oc1N1CCOCC1,-8%,-13%,-8,0,0%,5%,nt,nt,nt,nt
COc1ccccc1Nc1nc(-c2ccccc2Cl)c2cc(Br)ccc2n1,nt,nt,nt,nt,3%,-32%,nt,nt,nt,nt
O=C(Nc1nc(-c2ccccc2)ns1)c1cccs1,?,4%,1,-12,?,-42%,nt,nt,nt,nt
SMILES,HT1080NT lethal,HT1080 IDH1KD tx,Giardia kill,IL-1B inflam inh,TGFb inhibitor,HepG2 tox-1,TGFb CAGA inh,HepG2 tox-2,TGFb CCL64 inh,TGFb COP inh
FC(F)(F)c1ccc(C2[C@H]3CN(Cc4ccc(-c5ccccc5)cc4)[C@H](c4ccccc4)C34CC2(c2ccccc2)C4)cc1 (stereo partly specified),11%,12%,?,10,21%,0%,nt,nt,nt,nt
CCN(CC)c1ccc(Nc2nc(N3CCOCC3)c3ccccc3n2)cc1,11µM*,?,4,-111*,10µM*,-94%,?,21µM*,?,30%
O=C1Nc2ccccc2N=C(c2ccc3c(c2)OCO3)C1N(C(=O)c1ccnc2ccccc12)c1ccccc1 (stereo unspecified),?,?,nt,?,16µM*,-13%,23µM*,-24%,?,49%
CC(C)C[C@@H](CN1CCC[C@H]1CN1C(=O)C(=O)NC[C@@H]1Cc1ccc(O)cc1)N1C[C@H](Cc2ccc(O)cc2)N(CCc2ccccc2)C(=O)C1=O,10%,2%,nt,-4,nt,nt,nt,nt,nt,nt
CC(=O)NCCn1c(SCC(=O)NCCc2ccc(S(N)(=O)=O)cc2)nc2ccccc2c1=O,-3%,23%,-10,-4,5%,7%,nt,nt,nt,nt
CN1c2ccccc2Sc2cc(N)ccc21,?,-18%,8,-20,-18%,-12%,nt,nt,nt,nt
Cc1ccc(COC(=O)c2nn(C)c(=O)c3ccccc23)cc1,-16%,?,-12,41,?,-9%,?,3%,6%,-8%
